Test results published in PubChem BioAssay (NCI).
This is part of a sample that, as a whole, favours compounds with a hit. Of some 83,000 tested, about 20% had one in any assay.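 Compound tested at a single concentration for 48 hours in 96-well plates; a percent growth value below 10 was scored as active.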 Activity calls are given as the source filed them.

Legend:
Assay in all cases: NCI-60 one-dose screen, 48 h (100 = growth as untreated, 0 = no growth, -100 = all killed)
Details in all cases: 10 µM
NCI-H23 lung = test system: NCI-H23 lung
NCI-H226 lung = test system: NCI-H226 lung
NCI-H322M lung = test system: NCI-H322M lung
HOP-62 NSCLC = test system: HOP-62 NSCLC
NCI-H460 lung = test system: NCI-H460 lung
NCI-H522 lung = test system: NCI-H522 lung
A549/ATCC NSCLC = test system: A549/ATCC NSCLC
786-0 renal = test system: 786-0 renal
COLO 205 colon = test system: COLO 205 colon
DU-145 prostate = test system: DU-145 prostate
K-562 leukemia = test system: K-562 leukemia
MALME-3M melanoma = test system: MALME-3M melanoma
MDA-MB-231 breast = test system: MDA-MB-231 breast
RXF 393 renal = test system: RXF 393 renal
SF-295 CNS = test system: SF-295 CNS
SF-539 CNS = test system: SF-539 CNS
UACC-257 melanoma = test system: UACC-257 melanoma
M14 melanoma = test system: M14 melanoma
HCT-15 colon = test system: HCT-15 colon
SF-268 CNS = test system: SF-268 CNS

Measured: growth

COc1ccc2c(c1)/C(=C\c1c[nH]c3ccc(OC)cc13)C(=O)N2
inactive: NCI-H23 lung 49.4% | NCI-H226 lung 72.7% | NCI-H322M lung 54.7% | HOP-62 NSCLC 51% | NCI-H460 lung 53.2% | NCI-H522 lung 50.3% | A549/ATCC NSCLC 30.8% | 786-0 renal 70.9% | COLO 205 colon 36.7% | DU-145 prostate 63.1% | K-562 leukemia 11.6% | MALME-3M melanoma 91.8% | MDA-MB-231 breast 42.3% | RXF 393 renal 60.5% | SF-295 CNS 74% | SF-539 CNS 74.2% | UACC-257 melanoma 68.1% | M14 melanoma 29.8% | HCT-15 colon 31.6%

CC/C(=N\N=C(/CC)c1ccc(Br)cc1)c1ccc(Br)cc1
inactive: NCI-H23 lung 86.2% | NCI-H226 lung 94% | NCI-H322M lung 108% | HOP-62 NSCLC 94.9% | NCI-H460 lung 105% | NCI-H522 lung 71.5% | A549/ATCC NSCLC 98.7% | 786-0 renal 98.9% | COLO 205 colon 100% | DU-145 prostate 116% | K-562 leukemia 109% | MALME-3M melanoma 90.5% | MDA-MB-231 breast 103% | SF-268 CNS 103% | SF-295 CNS 93.9% | SF-539 CNS 99.3% | UACC-257 melanoma 108% | M14 melanoma 98.3% | HCT-15 colon 85.4%

COc1ccc(-c2nc3sc(-c4ccc(OC)cc4)c(-c4ccc(OC)cc4)n3c2/C=C/c2ccc(C(C)C)cc2)cc1
inactive: NCI-H23 lung 95.6% | NCI-H226 lung 90.9% | NCI-H322M lung 96.5% | HOP-62 NSCLC 95.1% | NCI-H460 lung 101% | NCI-H522 lung 76.5% | A549/ATCC NSCLC 95.2% | 786-0 renal 99.2% | COLO 205 colon 107% | DU-145 prostate 115% | K-562 leukemia 105% | MDA-MB-231 breast 90.9% | RXF 393 renal 92.4% | SF-268 CNS 106% | SF-295 CNS 96.6% | SF-539 CNS 94.3% | UACC-257 melanoma 95.6% | M14 melanoma 98.4% | HCT-15 colon 92.5%

Cc1cc(O)c(C(C)(C)C)cc1Sc1cc(C(C)(C)C)c(O)cc1C
active: MDA-MB-231 breast -9.88% | M14 melanoma 0.358%
inactive: NCI-H23 lung 44.5% | NCI-H226 lung 84.3% | NCI-H322M lung 81.6% | HOP-62 NSCLC 62% | NCI-H460 lung 42% | NCI-H522 lung 48.3% | A549/ATCC NSCLC 35.2% | 786-0 renal 79.9% | COLO 205 colon 90.7% | DU-145 prostate 50% | K-562 leukemia 14.6% | MALME-3M melanoma 73.7% | SF-268 CNS 49.4% | SF-295 CNS 53.4% | SF-539 CNS 77.8% | UACC-257 melanoma 30.9% | HCT-15 colon 44.3%

COc1ccc(-c2nc3sc(-c4ccccc4)c(-c4ccccc4)n3c2/C=C/C(=O)c2ccccn2)cc1
inactive: NCI-H23 lung 97.4% | NCI-H226 lung 84% | NCI-H322M lung 112% | HOP-62 NSCLC 134% | NCI-H460 lung 87% | A549/ATCC NSCLC 87.7% | 786-0 renal 98.7% | COLO 205 colon 76.4% | DU-145 prostate 96.7% | K-562 leukemia 66% | MDA-MB-231 breast 75.9% | RXF 393 renal 84% | SF-268 CNS 88% | SF-295 CNS 99.5% | SF-539 CNS 83.7% | UACC-257 melanoma 87.2% | M14 melanoma 89% | HCT-15 colon 60.6%
active: NCI-H522 lung 6.21%

ClC(Cl)(Cl)c1nc2nccnc2[nH]1
inactive: NCI-H23 lung 108% | NCI-H226 lung 98.6% | NCI-H322M lung 90% | HOP-62 NSCLC 102% | NCI-H460 lung 102% | NCI-H522 lung 95.4% | A549/ATCC NSCLC 101% | 786-0 renal 103% | COLO 205 colon 114% | DU-145 prostate 112% | K-562 leukemia 101% | MALME-3M melanoma 102% | RXF 393 renal 111% | SF-268 CNS 113% | SF-295 CNS 78.9% | SF-539 CNS 99.6% | UACC-257 melanoma 108% | M14 melanoma 103% | HCT-15 colon 103%

CCCCN(CCCC)CCCCCCCCC(O)c1cc2ccccc2c2ccccc12 (stereo unspecified)
inactive: NCI-H23 lung 40.8% | NCI-H226 lung 80.2% | NCI-H322M lung 84.5% | HOP-62 NSCLC 76.7% | NCI-H460 lung 54.2% | NCI-H522 lung 39.1% | A549/ATCC NSCLC 56.8% | 786-0 renal 67.3% | COLO 205 colon 44.1% | DU-145 prostate 69.7% | K-562 leukemia 22.6% | MALME-3M melanoma 76.8% | MDA-MB-231 breast 56.2% | SF-268 CNS 65.9% | SF-295 CNS 77.5% | SF-539 CNS 74.6% | UACC-257 melanoma 91.4% | M14 melanoma 45.7% | HCT-15 colon 34.6%

Cc1occc1-c1nnc(SCC(=O)c2ccc(NC(=O)CC(C)C)cc2)o1
inactive: NCI-H23 lung 110% | NCI-H226 lung 109% | NCI-H322M lung 106% | HOP-62 NSCLC 99.6% | NCI-H460 lung 108% | NCI-H522 lung 81.9% | A549/ATCC NSCLC 87.7% | 786-0 renal 96.3% | COLO 205 colon 110% | DU-145 prostate 109% | K-562 leukemia 86.1% | MALME-3M melanoma 89.8% | MDA-MB-231 breast 105% | SF-268 CNS 132% | SF-295 CNS 104% | SF-539 CNS 101% | M14 melanoma 112% | HCT-15 colon 121%
